# In PubChem BioAssay:
# “And” between values parts separate entries of the source, which are not always exact repeats. Identical values can stand only once. Results filed as inconclusive are left out. For some of these results: Potency and affinity values are given separately. The source made the active and inactive calls. Unless noted, no rule for the calls is given here.
# Columns and labels:
# [1] = viability rescue of complex I mutant cybrids, primary screen, cell-based, galactose medium, ATP luminescence (AID 1645843;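 active = z-score of at least 1.8 in each of two replicates, scored against plate mean and spread of sample wells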;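 also: positive z means more ATP and so rescue of galactose-driven cybrid death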); conditions: complex I mutant cybrid cells, 72 h, stronger effect = higher value
# [2] = circadian clock period modulators, cell-based, LOPAC library, luminescence reporter (AID 2774); conditions: circadian reporter cells, at 7 µM, actives lie on both sides;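 also: values are relative to mean of DMSO wells on each plate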
# [3] = target: ATP-dependent translocase ABCB1 (Homo sapiens) (UniProt P08183); assay: MDR1 (ABCB1) efflux transporter inhibition, cell-based (AID 377; in the data active = fluorescence slope change above about 50%); conditions: MDR1-expressing cells, fluorescent substrate accumulation slope; stronger effect = higher value; concentration not given here
# [4] = growth inhibition of DIPG glioma cells, dose response, cell-based, SU-DIPG-IV, MIPE4.0, CellTiter-Glo, qHTS (AID 1347063; cut-off not given, nearly all actives have AC50 up to about 30 µM;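 also: compound exposure lasted 48 hours before the viability readout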); conditions: SU-DIPG-IV viability, CellTiter-Glo ATP luminescence
# [5] = SU-DIPG-VI glioma cell viability, MIPE4.0 library, CellTiter-Glo luminescence, qHTS (AID 1347066; cut-off not given, nearly all actives have AC50 up to about 30 µM;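 also: cells exposed to compound for 48 hours before readout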); conditions: CellTiter-Glo ATP luminescence
# [6] = test system: Hepatitis C virus NS3 helicase; assay: HCV NS3 helicase inhibitors, primary screen, biochemical, fluorescence polarization, LOPAC1280 library (AID 687035; in the data active = inhibition above about 37%); conditions: Purified HCV NS3 helicase, Cy5-dT15 ssDNA binding fluorescence polarization; stronger effect = higher value; concentration not given here
# [7] = Cy5 fluorescence quenching or enhancement artefacts, artefact control for HCV NS3 helicase inhibitor project, biochemical, LOPAC1280 (AID 687037); conditions: Cy5-DNA-NS3h complex fluorescence interference counterscreen
# [8] = phospholipid biosynthesis inhibitors in animal cells, primary screen, cell-based, LOPAC library, screen 4 (AID 1347384); conditions: phospholipid biosynthesis inhibition screen, at 10 µM
# [9] = rescue of polyQ-huntingtin neuronal dysfunction in worms, whole organism, C. elegans mechanosensory neurons, N-terminal huntingtin (AID 1599); conditions: touch response, stronger effect = higher value
# [10] = inhibitors of polyQ protein aggregation (AID 1604); conditions: polyglutamine-induced protein aggregation inhibition assay; stronger effect = higher value; tested at 2.5 µM
# [11] = enhancers of glutamate uptake in motor neurons, MN-1 cell line (AID 1612); conditions: MN-1 motor neuron cells, stronger effect = higher value;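 also: tested at 1 µM final; 0% = mean of DMSO vehicle wells on each plate; positive means more glutamate uptake than control and negative means less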
# [12] = suppressors of polyglutamine aggregation in yeast, 75Q-TubH (AID 1616); conditions: S. cerevisiae 75Q-TubH polyglutamine aggregation suppression; stronger effect = higher value
# [13] = test system: Aerobactin synthetase IucA (Klebsiella pneumoniae, hypervirulent); assay: IucA enzyme inhibition, biochemical, LOPAC library, absorbance readout (AID 1346212); conditions: IucA enzyme assay, absorbance (OD) readout; stronger effect = lower value;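 tested at 8 µM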;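 also: 100% = no compound wells and 0% = no enzyme wells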
# [14] = test system: F380Y; assay: modulators of BK channel variants, profiling panel, selectivity assay, cell-based, U2OS BacMam, thallium flux, beta subunits (AID 1259406;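 active = thallium flux through the channel raised or lowered by more than 3 SD from vehicle-only wells, actives on both sides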;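 also: initial slope of Thallos dye fluorescence rise after thallium is added; log ratio against the mean of 0.3% DMSO vehicle wells on the same plate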); conditions: at 30 µM
# [15] = test system: F380Y/beta2Delta; assay: as above; conditions: at 30 µM
# [16] = reducers of polyQ inclusions in PC12 cells, cell-based, NGF-treated PC12, GFPQ80 (AID 1614); conditions: PC12 NGF-treated GFP-polyQ80 inclusion reduction;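 also: lower means fewer inclusions and 0 means no inclusions at all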
# [17] = Cy5 fluorescence interference with SSB-bound oligo, artefact control for HCV NS3 helicase inhibitor project, biochemical, NIH Clinical Collection, E. coli SSB (AID 743268)
# [18] = test system: Hepatitis C virus NS3 helicase; assay: HCV NS3 helicase inhibitors, primary screen, biochemical, fluorescence polarization, NIH Clinical Collection (AID 743270); conditions: NS3 helicase binding to Cy5-dT15 DNA, stronger effect = higher value, concentration not given here
# [19] = target: Single-stranded DNA-binding protein (Escherichia coli (strain K12)) (UniProt P0AGE0); assay: E. coli SSB displacement from DNA, counter-screen for HCV NS3 helicase inhibitor project, biochemical, fluorescence polarization, NIH Clinical Collection (AID 743271; in the data active = inhibition above about 28%); conditions: stronger effect = higher value, concentration not given here
# [20] = fluorescence interference in NS3h assay format, artefact control for HCV NS3 helicase inhibitor project, biochemical, NIH Clinical Collection (AID 743272); conditions: fluorescence interference counterscreen, stronger effect = lower value;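 also: HCV NS3 helicase with a Cy5 labelled single stranded DNA probe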
# Sequence of ATP-dependent translocase ABCB1 (Homo sapiens) (P08183 whole entry, looked up): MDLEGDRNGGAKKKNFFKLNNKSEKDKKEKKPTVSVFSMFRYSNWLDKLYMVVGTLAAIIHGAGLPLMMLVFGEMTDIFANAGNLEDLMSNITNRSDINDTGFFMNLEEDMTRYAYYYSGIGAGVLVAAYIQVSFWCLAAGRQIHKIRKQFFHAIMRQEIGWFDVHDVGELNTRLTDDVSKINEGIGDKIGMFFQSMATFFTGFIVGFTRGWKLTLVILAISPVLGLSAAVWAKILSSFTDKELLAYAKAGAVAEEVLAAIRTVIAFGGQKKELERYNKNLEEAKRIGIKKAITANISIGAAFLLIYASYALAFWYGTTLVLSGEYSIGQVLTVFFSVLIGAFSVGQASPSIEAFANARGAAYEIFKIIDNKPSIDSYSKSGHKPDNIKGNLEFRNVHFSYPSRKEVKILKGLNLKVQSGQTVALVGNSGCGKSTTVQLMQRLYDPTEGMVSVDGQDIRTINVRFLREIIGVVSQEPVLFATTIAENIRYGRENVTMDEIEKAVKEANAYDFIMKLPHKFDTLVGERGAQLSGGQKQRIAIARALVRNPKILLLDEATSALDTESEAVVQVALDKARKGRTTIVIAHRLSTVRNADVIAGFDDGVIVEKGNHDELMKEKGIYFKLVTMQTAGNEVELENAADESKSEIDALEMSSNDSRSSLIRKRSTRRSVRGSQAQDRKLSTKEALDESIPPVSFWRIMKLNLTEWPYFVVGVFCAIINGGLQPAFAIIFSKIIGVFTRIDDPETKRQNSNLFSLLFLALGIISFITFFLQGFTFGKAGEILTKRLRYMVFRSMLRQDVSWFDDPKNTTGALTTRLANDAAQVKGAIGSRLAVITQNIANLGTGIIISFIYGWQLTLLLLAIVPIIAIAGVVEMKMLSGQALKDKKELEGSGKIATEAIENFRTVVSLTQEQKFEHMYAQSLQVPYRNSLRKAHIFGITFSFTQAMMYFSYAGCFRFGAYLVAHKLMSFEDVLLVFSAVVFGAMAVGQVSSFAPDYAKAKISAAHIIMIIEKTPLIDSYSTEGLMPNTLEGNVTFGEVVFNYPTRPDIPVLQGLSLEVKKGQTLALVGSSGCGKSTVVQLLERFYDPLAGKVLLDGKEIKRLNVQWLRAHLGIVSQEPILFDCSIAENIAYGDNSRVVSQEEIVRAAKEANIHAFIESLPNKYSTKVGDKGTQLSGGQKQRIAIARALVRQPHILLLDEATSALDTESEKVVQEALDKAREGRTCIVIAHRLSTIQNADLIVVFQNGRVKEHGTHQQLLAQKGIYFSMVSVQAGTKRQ
compound,measurement,setting,value
Clc1cccc(SC2CCNCC2)n1,z-score,[1],-0.34 (inactive)
C[C@]12CCC(=O)C=C1CC[C@@H]1[C@@H]2CC[C@]2(C)C(=O)CC[C@@H]12,period change,[2],0.09 h (inactive)
OC(c1ccccc1)(c1ccccc1)C1CCNCC1,fluorescence slope change,[3],93.1% (active)
O=C(CCCN1CCC(n2c(=O)[nH]c3ccccc32)CC1)c1ccc(F)cc1,fluorescence slope change,[3],57.5% (active)
COc1ccc2c(c1OC)CN1CCc3cc4c(cc3C1C2)OCO4 (stereo not given),fluorescence slope change,[3],24.8% (inactive)
same,AC50,[4],16.6 µM (active)
same,outcome,[5],inactive
CCC(C(N)=O)N1CCCC1=O (stereo not given),z-score,[1],0.645 (inactive)
CN(C)CCc1ccc(O)cc1,outcome,[4],inactive
same,outcome,[5],inactive
C#C[C@]1(O)CC[C@H]2[C@@H]3CCC4=CC(=O)CCC4=C3C=C[C@@]21CC,z-score,[1],0.24 (inactive)
Clc1cccc(N2CCNCC2)c1,period change,[2],0.065 h (inactive)
CN1C[C@H](CNC(=O)OCc2ccccc2)C[C@@H]2c3cccc4c3c(cn4C)C[C@H]21,fluorescence slope change,[3],18.1% (inactive)
same,period change,[2],0.135 h (inactive)
same,inhibition,[6],-2% (inactive)
same,fluorescence ratio (interference),[7],1 (inactive)
same,outcome,[8],inactive
CN(C)C(=S)SSC(=S)N(C)C,rescue above control,[9],2.19
same,inhibition of aggregation,[10],-16.7%
same,glutamate uptake change,[11],7.76%
same,aggregation suppression score,[12],0.0152
COc1ccc2c(c1OC)C(=O)O[C@H]2[C@@H]1c2cc3c(cc2CCN1C)OCO3,period change,[2],-0.14 h (inactive)
same,inhibition,[6],-3% (inactive)
same,fluorescence ratio (interference),[7],1 (inactive)
same,outcome,[8],inactive
Cc1nccc2c1[nH]c1ccccc12,period change,[2],0.11 h (inactive)
same,inhibition,[6],-1% (inactive)
same,fluorescence ratio (interference),[7],1 (inactive)
same,remaining activity,[13],99.4% (inactive)
same,outcome,[8],inactive
same,z-score,[1],-0.38 (inactive) and -0.595 (inactive)
O=C1CC[C@@]2(O)[C@H]3Cc4ccc(O)c5c4[C@@]2(CCN3CC2CC2)[C@H]1O5,fluorescence slope change,[3],79.9% (active)
same,remaining activity,[13],118% (inactive)
same,outcome,[4],inactive
same,outcome,[5],inactive
same,z-score,[1],0.66 (inactive) and 0.275 (inactive)
same,log fold change Tl+ flux,[14],0.00675 (inactive)
same,log fold change Tl+ flux,[15],0.00968 (inactive)
CC[C@@H](CO)NC(=O)[C@@H]1C=C2c3cccc4[nH]cc(c34)C[C@H]2N(C)C1,rescue above control,[9],4.84
same,inhibition of aggregation,[10],24.4%
same,glutamate uptake change,[11],12.4%
same,inclusion score,[16],2
same,aggregation suppression score,[12],1.32
same,period change,[2],0.19 h (inactive)
same,inhibition,[6],-5% (inactive)
same,fluorescence ratio (interference),[7],1 (inactive)
same,remaining activity,[13],107% (inactive)
same,outcome,[8],inactive
same,z-score,[1],0.87 (inactive) and -0.035 (inactive)
c1ccc2c3c([nH]c2c1)CNCC3,fluorescence ratio,[17],0.93 (inactive)
same,inhibition,[18],0.66% (inactive)
same,inhibition,[19],5.12% (inactive)
same,fluorescence ratio,[20],0.91 (inactive)
same,z-score,[1],-0.425 (inactive)
same,log fold change Tl+ flux,[14],-0.00245 (inactive)
same,log fold change Tl+ flux,[15],-0.0184 (inactive)
FC(F)(F)c1cccc(N2CCNCC2)c1,rescue above control,[9],0
same,inhibition of aggregation,[10],50%
same,glutamate uptake change,[11],0.29%
same,inclusion score,[16],2
same,aggregation suppression score,[12],1.16
same,fluorescence ratio,[17],1.01 (inactive)
same,inhibition,[18],-2.77% (inactive)
same,inhibition,[19],-3.95% (inactive)
same,fluorescence ratio,[20],0.93 (inactive)
same,z-score,[1],0.73 (inactive)
same,log fold change Tl+ flux,[14],-0.0132 (inactive)
same,log fold change Tl+ flux,[15],0.0279 (inactive)
COc1ccc2[nH]cc(CCN)c2c1,period change,[2],-0.125 h (inactive)
same,inhibition,[6],-2% (inactive)
same,fluorescence ratio (interference),[7],1 (inactive)
same,fluorescence ratio,[17],0.98 (inactive)
same,inhibition,[18],-1.09% (inactive)
same,inhibition,[19],3.54% (inactive)
same,fluorescence ratio,[20],0.97 (inactive)
same,remaining activity,[13],109% (inactive)
same,outcome,[8],inactive
same,z-score,[1],0.225 (inactive) and 0.515 (inactive)
same,log fold change Tl+ flux,[14],0.0218 (inactive)
same,log fold change Tl+ flux,[15],-0.052 (inactive)
O=c1c2ccccc2[se]n1-c1ccccc1,fluorescence slope change,[3],-12.9% (inactive)
same,inhibition of aggregation,[10],72.2%
same,glutamate uptake change,[11],26.2%
same,aggregation suppression score,[12],0.00636
same,period change,[2],-0.02 h (inactive)
same,inhibition,[6],-2% (inactive)
same,fluorescence ratio (interference),[7],1 (inactive)
same,fluorescence ratio,[17],1 (inactive)
same,inhibition,[18],99.3% (active)
same,inhibition,[19],-0.39% (inactive)
same,fluorescence ratio,[20],1.05 (inactive)
same,remaining activity,[13],-5.47% (active)
same,z-score,[1],-1.44 (inactive)
NC(=O)CS(=O)C(c1ccccc1)c1ccccc1 (stereo not given),fluorescence ratio,[17],1 (inactive)
same,inhibition,[18],0.4% (inactive)
same,inhibition,[19],-3.18% (inactive)
same,fluorescence ratio,[20],0.98 (inactive)
same,z-score,[1],0.66 (inactive)
same,log fold change Tl+ flux,[14],-0.0264 (inactive)
same,log fold change Tl+ flux,[15],0.0296 (inactive)
Clc1ccc(COC(Cn2ccnc2)c2ccc(Cl)cc2Cl)c(Cl)c1 (stereo not given),rescue above control,[9],0
same,inhibition of aggregation,[10],80.3%
same,glutamate uptake change,[11],5.65%
same,aggregation suppression score,[12],0.00246
same,fluorescence ratio,[17],0.96 (inactive)
same,inhibition,[18],6.82% (inactive)
same,inhibition,[19],4.86% (inactive)
same,fluorescence ratio,[20],0.93 (inactive)
same,z-score,[1],-1.52 (inactive) and -2.01 (inactive)
same,log fold change Tl+ flux,[14],-0.0473 (inactive)
same,log fold change Tl+ flux,[15],-0.0262 (inactive)
CC[C@@]1(O)C(=O)OCc2c1cc1n(c2=O)Cc2cc3ccccc3nc2-1,fluorescence slope change,[3],24.5% (inactive)
same,rescue above control,[9],0
same,inhibition of aggregation,[10],-7.84%
same,glutamate uptake change,[11],-25.7%
same,aggregation suppression score,[12],1.49
same,period change,[2],-0.48 h (inactive)
same,inhibition,[6],0% (inactive)
same,fluorescence ratio (interference),[7],1 (inactive)
same,remaining activity,[13],90% (inactive)
same,AC50,[4],0.0469 µM (active)
same,outcome,[5],inactive
same,outcome,[8],inactive
same,z-score,[1],-0.96 (inactive) and -0.91 (inactive) and -2.17 (inactive)
C=C[C@H]1CN2CC[C@H]1C[C@H]2[C@H](O)c1ccnc2ccccc12,fluorescence slope change,[3],71.3% (active)
same,rescue above control,[9],0.34
same,inhibition of aggregation,[10],48.7%
same,glutamate uptake change,[11],-2.27%
same,inclusion score,[16],2
same,aggregation suppression score,[12],1.28
